Test results from the supplement of paper PMC10981050.
Values joined by “and” are separate entries in the source; they are usually repeats but may differ in a detail not shown here. Equal entries are not always repeated. Structures can show the parent of a compound that is named as a salt.

Columns and labels:
Experiment in all cases: cell viability relative to vehicle control; higher = less cytotoxic
Conditions in all cases: 10 µM
[1] = tested on: K562
How it was run: (§1)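 Each screen used CRISPR-edited mutant and wild-type clones from four leukaemia lines. Compounds were acoustically dispensed at a single 10 µM dose, and CellTiter-Glo luminescence was read after 48 h with the supernatant first removed. Viability was analysed in Genedata Screener and given as percent of the on-plate vehicle control.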

[2] = tested on: MARIMO
How it was run: as §1

[3] = tested on: MOLM14
How it was run: as §1

[4] = tested on: OCI-AML2
How it was run: as §1

Row | SMILES | cell viability ([1]; SRSF2 genotype: SRSF2 P95H/wt) | cell viability ([1]; SRSF2 genotype: SRSF2 wt/wt) | cell viability ([2]; SRSF2 genotype: SRSF2 P95H/wt) | cell viability ([2]; SRSF2 genotype: SRSF2 wt/wt) | cell viability ([3]; SRSF2 genotype: SRSF2 P95H/wt) | cell viability ([3]; SRSF2 genotype: SRSF2 wt/wt) | cell viability ([4]; SRSF2 genotype: P95H/wt) | cell viability ([4]; SRSF2 genotype: wt/wt)
1 | CC(N)C12CC3CC(CC(C3)C1)C2 (stereo not given) [Rimantadine (Flumadine)] | 101% and 98.2% | 108% | 98.9% | 104% | 99.8% | 102% | 89.8% | 96.6%
2 | Cc1c(C(=O)Nc2ccc(Oc3ccnc4[nH]cc(-c5ccccc5)c34)c(F)c2)c(=O)n(-c2ccc(F)cc2)n1C | 75.3% and 86.8% | 76.8% | 84.7% | 88.2% | 8.77% | 13.1% | 24.8% | 35.5%
3 | C[C@@H](O)[C@H]1C(=O)N2C(C(=O)O)=C(S[C@@H]3CN[C@H](C(=O)Nc4cccc(C(=O)O)c4)C3)[C@H](C)[C@H]12 [Ertapenem sodium] | 108% and 107% | 105% | 103% | 109% | 99.6% | 107% | 97.1% | 99.8%
4 | O[C@@H](COc1cccc2ncccc12)CN1CCN([C@@H]2c3ccccc3[C@@H]3[C@H](c4ccccc42)C3(F)F)CC1 | 60.6% and 54.3% | 54.9% | 56.6% | 55.6% | 39.8% | 36.2% | 39.2% | 40.7%
5 | Nc1ccn([C@@H]2CS[C@H](CO)O2)c(=O)n1 [Lamivudine (Epivir)] | 100% and 99.5% | 102% | 105% | 104% | 99.8% | 105% | 106% | 114%
6 | C=CCn1c(=O)c2cnc(Nc3ccc(N4CCN(C)CC4)cc3)nc2n1-c1cccc(C(C)(C)O)n1 | 8.01% and 13.9% | 10.5% | 11.7% | 6.8% | 11.6% | 4.1% | 9.17% | 8.01%
7 | Cn1cnc(=N)c2[nH]cnc21 [3-Methyladenine (3-MA)] | 94.6% and 88.8% | 106% | 82.6% | 92.4% | 88% | 92% | 93.4% | 97.6%
8 | C=CC(=O)N1C[C@H](Nc2ncnc3[nH]ccc23)CC[C@@H]1C | 96.3% and 105% | 102% | 94.5% | 97.7% | 81.1% | 93.8% | 86.8% | 91.6%
9 | C=C1CC23CCC4C(C)(C(=O)OC5OC(CO)C(O)C(O)C5O)CCCC4(C)C2CCC1(OC1OC(CO)C(O)C(OC2OC(CO)C(O)C(O)C2O)C1OC1OC(C)C(O)C(O)C1O)C3 (stereo not given) [Rebaudioside C] | 101% and 99.8% | 106% | 108% | 111% | 106% | 103% | 112% | 101%
10 | COc1cc(N2CCN(C)CC2)ccc1Nc1nccc(-c2cn(C)c3cnccc23)n1 | 63.7% and 63.4% | 79.2% | 41% | 39.1% | 3.24% | 1.65% | 6.46% | 11.4%
11 | CCN(C(=O)c1c(O)c2c(Cl)cccc2n(C)c1=O)c1ccccc1 | 98.8% and 96.5% | 96.4% | 92.4% | 99.1% | 84.1% | 93.4% | 87.9% | 99.8%
12 | COc1ccc(/C=C/C(=O)c2c(O)cc(OC)cc2OC)cc1 [Flavokawain A] | 95.5% and 92.8% | 92.7% | 78.9% | 82.6% | 72.6% | 103% | 71.2% | 74.3%
13 | O=C(NC(NC(=S)Nc1ccc(F)c([N+](=O)[O-])c1)C(Cl)(Cl)Cl)C(c1ccccc1)c1ccccc1 (stereo not given) | 6.8% and 10.6% | 17.6% | 35.5% | 30.2% | 1.5% | 4.68% | 1.61% | 4.06%
14 | CC(C)=CCC[C@](C)(O[C@@H]1O[C@H](CO[C@@H]2OC[C@H](O)[C@H](O)[C@H]2O)[C@@H](O)[C@H](O)[C@H]1O)[C@H]1CC[C@]2(C)[C@@H]1[C@H](O)C[C@@H]1[C@@]3(C)CC[C@H](O[C@@H]4O[C@H](CO)[C@@H](O)[C@H](O)[C@H]4O[C@@H]4O[C@H](CO)[C@@H](O)[C@H](O)[C@H]4O)C(C)(C)[C@@H]3CC[C@]12C [Ginsenoside Rb2] | 86% and 89.7% | 84% | 88.4% | 98.1% | 92.2% | 87.7% | 83.2% | 101%
15 | CCOc1cc2ncc(C#N)c(Nc3ccc(F)c(Cl)c3)c2cc1NC(=O)/C=C/CN(C)C [Pelitinib (EKB-569)] | 9.19% and 1.6% | 0.91% | 5.88% | 1.37% | 0.45% | 0.62% | 0.33% | 0.46%
16 | CC[C@@]1(O)C(=O)OCc2c1cc1n(c2=O)Cc2cc3c(CN(C)C)c(O)ccc3nc2-1 [Topotecan HCl] | 15% and 25% | 12.9% | 5.05% | 3.35% | 0.55% | 0.35% | 3.3% | 8.46%
17 | C[C@H](CC(=O)C[C@@H](C)[C@H]1C[C@H](O)[C@@]2(C)C3=C(C(=O)C[C@]12C)[C@@]1(C)CCC(=O)C(C)(C)[C@@H]1C[C@@H]3O)C(=O)O [Ganoderic acid A] | 102% and 109% | 103% | 104% | 104% | 99.5% | 102% | 102% | 111%
18 | C[S+](CC[C@H](N)C(=O)[O-])C[C@H]1O[C@@H](n2cnc3c(N)ncnc32)[C@H](O)[C@@H]1O (stereo not given in full) [Ademetionine] | 108% and 105% | 119% | 104% | 108% | 109% | 111% | 129% | 133%
19 | COc1cc([C@@H]2c3cc4c(cc3[C@@H](O[C@@H]3O[C@@H]5CO[C@@H](c6cccs6)O[C@H]5[C@H](O)[C@H]3O)[C@H]3COC(=O)[C@H]23)OCO4)cc(OC)c1O [Teniposide (Vumon)] | 8.79% and 17.8% | 6.27% | 3.97% | 2.15% | 0.52% | 0.37% | 0.66% | 0.72%
20 | COc1cc([C@@H]2Oc3cc([C@H]4Oc5cc(O)cc(O)c5C(=O)[C@@H]4O)ccc3O[C@H]2CO)ccc1O [Silymarin (Silybin B)] | 106% and 94.4% | 95.6% | 99.6% | 108% | 105% | 102% | 106% | 114%
